# Results as given in the supplement of paper PMC12632987.
# Whole data set: some 1,800 sequences, median “median log2 fold change of GCK-ALFA target abundance (FLAG IP / Myc IP barcode read proportion)” near 0.14, cut for the lowest 2% near -0.84. Only a selection was taken, and the lowest values are over-represented in it overall.
# T1: TRAF2, Q12933
# T1 chain: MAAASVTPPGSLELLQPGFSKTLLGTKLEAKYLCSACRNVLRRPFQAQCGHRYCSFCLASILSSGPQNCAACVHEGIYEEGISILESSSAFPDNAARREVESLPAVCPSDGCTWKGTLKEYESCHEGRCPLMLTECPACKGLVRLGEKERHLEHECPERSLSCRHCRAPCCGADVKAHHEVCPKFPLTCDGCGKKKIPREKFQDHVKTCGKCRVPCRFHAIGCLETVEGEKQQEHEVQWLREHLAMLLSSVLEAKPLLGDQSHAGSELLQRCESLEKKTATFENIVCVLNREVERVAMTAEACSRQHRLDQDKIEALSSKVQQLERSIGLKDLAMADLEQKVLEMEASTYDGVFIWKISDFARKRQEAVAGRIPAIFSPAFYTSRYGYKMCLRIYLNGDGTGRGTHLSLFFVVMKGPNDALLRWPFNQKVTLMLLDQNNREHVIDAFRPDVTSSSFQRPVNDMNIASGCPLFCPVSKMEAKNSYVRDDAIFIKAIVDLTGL
# B1: traf2_out_17_162_1579 (protein)
# chain: SELEEKLKELEEKLKELEKELKRFKEELKNLENKSKEELTDLLVEVSEARREALQLAEELKKLEKEIGEEKAKELIEKAEEIAEEFQRIANEIYKELLKK
# B2: traf2_out_6_156_2416 (protein)
# chain: MVEEILKEALEKVKELIKELAKAPESKKIQYISKIAGTAYRALQKLREAGASLEEIEEFAKRFLEETKKLAKEAGLPEDTINLLLSALQAVFDVAIAEAK
# B3: traf2_out_6_3_2523 (protein)
# chain: SEESLREDARRVLEGMGITTAEQLRRLVRAEVNAVRRLVSRPDTDEADLAGAESVLALAEAVVDVAAEELPDLTEEQVAELRALIEEARKLVEEKRAELA
# B4: traf2_out_17_178_1720 (protein)
# chain: SKEEYRKKISELTDKLIDLAEAAAARLLALARAEGTLSPEELAALEAARRRGSPNDTLALMRRVAPRLRSAAEAEALLADFEAQSKALAKEIAELYEKYE
# B5: traf2_out_13_95_1096 (protein)
# chain: SKELAEKIMEIADKMLDEVEKLLEELLKEAKKAGKLEEEVTEALNLARYRSINEAIHLLEELAKKHPEFKELYEKTIKEIKEIIKEAGKEVAKLIKEEKE
# B6: traf2_out_13_95_1103 (protein)
# chain: SEETAKKIMEVADKMLDKVEELLEKLLEKAKKAGKLEEEIEKALHLARYQSINEAIHLLKELAKKYPEFKEELEETIKEIEALRKQAGKEVAKIIKEEKE
# B7: traf2_out_6_3_2524 (protein)
# chain: SEESLRADARKILEGMGITTAEQLRTLVTAEVNAVRQLVSRPDTDRADLAGARSVLALSRAIVDVAAETLPDLTPEQVAALRALIAAAEELIAAREAELA
# B8: traf2_out_16_104_1376 (protein)
# chain: SAATDAAFQAIIARLEAIAERAQRLANELMKLYEKASPEEKEKISDALVEVSELRRRALAAAEAVRQAQAAGGDLAEAQATLAELEARLAEAEARVEELK
# B9: traf2_out_11_169_872 (protein)
# chain: KEAEKNRKLNDFALELNDEAKEKLKEFALKLAKELGLDVEEVKKIFEENKNKSLSAVAAALIKYFKEKGKEDAAAKIEKKYEELKEEINKKTSEKIKELE
# B10: traf2_out_3_89_2287 (protein)
# chain: SEEREKKIEELRRIIDRYLKGFEKSARRVAKEMLEEGYSLDTLEGVLNASKTALVEEIRRLAKERGLSEEDIKELVEEATKRLDEIVDKILEEAKKARAE
# B11: traf2_out_19_16_1983 (protein)
# chain: AEEEAERLLAEMRRHLDEALRLAEETVANLDKLSRDELMDRLVEISELVRRAQEALQRALELLADDPERRAAIRAEYDERLDRINRLMTKIVDRLLELLK
# B12: traf2_out_11_79_931 (protein)
# chain: SEKRKELEELIKKALKLVEELIKKLKEGNISEEEFAKTIEEILELLQRAMQLALELGLSDVLVLLSEARRHVLLSRTRNLEELEKAAKYLKEALKELEKE
# B13: traf2_out_18_167_1826 (protein)
# chain: SEEAEKKINELRDKLIEYSEIRRLALAAIEALRTDPAAAEAALAAVIAALEKVPEFRPDAERLKALPREELPAALEEIAERAQRKMNEIYKEIEEIKKKA
# B14: traf2_out_6_3_2531 (protein)
# chain: DRESLLADARKVLENMGITTAAELQRLVEAEVRAIRQLISRPDVDRADLAGARSVIALARAMVEVAAETLPDFTPEQQARLQALLAEAEELVRRREEELA
# B15: traf2_out_20_3_2095 (protein)
# chain: EELEKELEKALKEAAKLIKKAIALADPETAARLEALLKRLKAAEKLPLEDRLVALSAVRRELLALAEEARAAGREELAKLLEEAAEEVNRAMNLAYKIIE
# B16: traf2_out_9_17_2611 (protein)
# chain: SAEEEELKERLLEAIEEVLKELVEKGYITEEEAEEILKKVKELIEKGASPDEIIAEFLGMIASILLTKSNLSLPEANKIVGEAYRRLQERLEKIEKELAE
# B17: traf2_out_16_104_1406 (protein)
# chain: AAATQAAFDAIIAELNKIAEELGKIANKIYKKMETASPELKEKLTDALVDASELRRQALEAAVAAAQARATGGDLAAAQATLAELKKKAEEVKKKAEELF
# B18: traf2_out_14_149_1255 (protein)
# chain: SETEKKRKALEEARALMEEIAAILEAALAAGSTEVDRERLRALVEEARAILREQGFVLGHLLAIEEMLATTEEFTLADIEALLAEVRRAAESLAVLAEML
# B19: traf2_out_6_3_2517 (protein)
# chain: MEESIRKDARTVLENMGITTVEQLKKLVEANVNAVKKLVSRKDVDRADLAAANSVLNLTRAMVEVAAETLPDLTEEDVKEMNALIDEARELIEKKKKELE
# Target: T1, TRAF2, Q12933
# Experiment: median log2 fold change of GCK-ALFA target abundance (FLAG IP / Myc IP barcode read proportion) (log2 ratio); each designed protein is fused to an ALFA-tag nanobody in HEK293 cells to bring the named protein to FLAG-tagged glucokinase (GCK); Myc marks an untargeted standard; higher = target protein stabilised (more abundant)
# Details: target protein: 3xFLAG-MCP-GCK-ALFA reporter; HEK293 landing pad (RPLP)
# In short: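 Sequencing of reverse-transcribed, amplified circular RNA barcodes from anti-FLAG and anti-Myc immunoprecipitates provided the readout for an ALFA-nanobody-fused binder library recombined into HEK293 landing-pad cells. Those cells were induced with 2 μg mL^−1 doxycycline, transfected with a plasmid expressing a FLAG-tagged target and a Myc-tagged standard, and lysed after 48 h. Target abundance is the per-binder median log2 ratio of FLAG to Myc barcode read proportions. Only barcodes at a proportion of ≥10^−7 in both replicates and binders with ≥3 barcodes per replicate were kept, with a 10^−6 pseudocount added before the two replicates were pooled.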
row,Binder,median log2 fold change
1,B1,0.462
2,B2,-0.0768
3,B3,-0.222
4,B4,0.2
5,B5,-0.702
6,B6,-1.3
7,B7,-0.125
8,B8,0.417
9,B9,0.289
10,B10,-0.239
11,B11,-0.215
12,B12,0.265
13,B13,0.154
14,B14,-0.925
15,B15,-0.0878
16,B16,0.0354
17,B17,0.196
18,B18,-0.105
19,B19,-1.1
